# Screen size: about 52,000 compounds; about 4,300 (8.3%) were called active. The full list was thinned out, with actives kept by preference. Values without a mark were called inactive. Cut-off read from the data, not from the text of the source: active = survival mostly below about 52% (no sharp cut-off); inactive = mostly above about 56%.
# System: DeltatarO mutant
# Assay: growth inhibition of S. aureus wild type versus tarO mutant, primary screen, teichoic acid synthesis inhibitors, RN4220, OD600 (AID 463173)
# Conditions: OD600, 18 h, active compounds read low, screened at 18.75 µg/mL (by protocol)
row,SMILES,survival
1,CCn1c(C(=O)NCc2ccccc2Cl)cc2sc(Cl)cc21,63%
2,CCCCCOc1ccc(NC(=O)Cc2csc(C)n2)cc1,44%
3,CCOC(=O)c1noc2ncnc(Nc3cccc(OC)c3)c12,73%
4,Cc1ccc(C)c(NC(=O)CSc2nc3ccccc3nc2N2CCOCC2)c1,85%
5,COc1ccccc1NC(=O)c1c(NC(=O)COc2ccccc2)sc2c1CCCCC2,85%
6,CCOC(=O)c1cnn(-c2ccc(C(=O)Nc3cccc(C(C)=O)c3)cc2)c1N,55%
7,COc1ccc(-c2nc3ccccc3o2)cc1NC(=O)c1cccc2c(Cl)cccc12,52%
8,COc1ccc(-c2noc(CN(C(=O)COc3cc(C)c(Br)c(C)c3)C(C)C)n2)cc1,31% (active)
9,CCOc1ccc(S(=O)(=O)Nc2nc3ccccc3nc2Nc2ccc(OC)cc2)cc1,68%
10,CCOC(=O)c1c(NC(=O)COc2ccc(F)cc2)sc2c1CCC(C)C2 (stereo not drawn),70%
11,Cc1ccc(SCc2nc(-c3ccc(C(=O)NCCc4ccc(Cl)cc4)cc3)oc2C)cc1,-2% (active)
12,O=C(CSc1nc2ccccc2nc1Cc1ccc(Cl)cc1)N1CCc2ccccc21,93%
13,COc1cccc(CC(=O)Nc2ccc(-c3nc4ccccc4s3)cc2Cl)c1,69%
14,CCOc1ccc(CCNC(=O)Cn2nnc(-c3ccc(OC)c(OC)c3)n2)cc1OCC,65%
15,CC(C)c1ccccc1NC(=O)CN(c1ccccc1)S(=O)(=O)N(C)C,81%
16,CCCC1(C(=O)OC)NC(c2ccc(OC)c(OC)c2)C2C(=O)N(c3ccc4c(c3)OCO4)C(=O)C21 (stereo not drawn),84%
17,CCc1cccc(C)c1NC(=O)Cn1cnc2c1c(=O)n(C)c(=O)n2C,74%
18,Cc1ccc(-n2c(SCC(=O)NC(C)(C)C)nc(O)cc2=O)cc1,107%
19,Cc1nc2cccnc2n1-c1cccc(C(=O)NCCc2ccc(S(N)(=O)=O)cc2)c1,85%
20,CCCn1c2c(c(O)c(C(=O)Nc3ccccc3F)c1=O)CCCC2,93%
21,Cc1ccc2cccc(NC(=O)c3cccc4ccccc34)c2n1,-2% (active)
22,CC(C)(Cc1ccc(O)cc1)NC(=O)c1ccccc1,86%
23,CCCCCOc1ccc(Cn2c(=O)oc3ccc(C)cc32)cc1OC,4% (active)

# Source: PubChem BioAssay AID463173 (ICCB-Longwood Screening Facility, Harvard Medical School, 2010)
